p53ts 32C kill: cytotoxicity in p53ts cells at permissive temperature; H1299-p53A138V at 32C, ATP luminescence viability, 24 h; Potency, µM (top dose mostly 46.1 µM), inactives show top-dose activity change, negative = cytotoxicity, hits mostly cytotoxic; 0.93% of 130,000 active;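 further: potency means the concentration at half of the fitted maximal effect; 0% = DMSO and -100% = full killing by reference compound; nearly all actives have a fitted effect of over 55% in size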
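H1299-p53 A138V cells (temperature-sensitive p53) exposed 24 h to up to 46 uM compound at 32C, where p53 is wild-type in conformation. Viability read as ATP luminescence and normalised to DMSO and 100 uM tamoxifen. AC50 fitted with the Hill equation.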
ERK AVP inh: vasopressin-driven ERK pathway inhibition; HEK293-V1b, vasopressin-stimulated pERK AlphaScreen; Potency, µM (doses to about 57.5 µM), inactives show at the highest dose activity, negative = inhibition, hits mostly inhibitors; 0.99% of 72,000 active; AID 995; further: potency means the concentration at half of the fitted maximal effect; on the % scale 0 is the no-effect control and ±100 the full control effect; nearly all actives have a fitted effect of over 55% in size
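Overnight-seeded V1b-HEK293 cells in 1% FBS got compound, then vasopressin (25 nM final, 5 min, 37C), then lysis buffer. AlphaScreen detection of phospho-ERK; activity normalized to basal and full-stimulation controls.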
p53ts 39C kill: cytotoxicity in p53ts cells at nonpermissive temperature. H1299-p53A138V viability at 39C, ATP luminescence, 24 h. Potency, µM (doses to about 46.1 µM), for the others: top-dose activity change, negative = cell killing, hits mostly cytotoxic. 1.5% of 130,000 active. AID 902; further: potency means the concentration at half of the fitted maximal effect; on the % scale 0 is the no-effect control and ±100 the full control effect; nearly all actives have a fitted effect of over 55% in size
DNA Pol III inh: blocks replication by bacterial DNA polymerase III holoenzyme; 0.25% of 71,000 active; Potency, µM (titrated, usually from 57.1 µM), inactives show at the highest dose activity change, negative = inhibition; reconstituted DNA polymerase III holoenzyme replication, biochemical; further: potency means the concentration at half of the fitted maximal effect; on the % scale 0 is the no-effect control and ±100 the full control effect
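Reconstituted *E. coli* holoenzyme (0.35 nM Pol III, 1 nM beta, 154 nM SSB, 2 nM primase) was preincubated with compound for 15 min at RT. Synthesis on 1.4 nM ssM13Gori ran 35 min, then was stopped with PicoGreen/EDTA and read as dsDNA fluorescence.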
Tau filament bind: binders of human tau filaments. 2% of 71,000 active. recombinant tau filaments, thioflavin S fluorescence, 15 h; filaments grown with octadecylsulfate alongside compound. AID 596. Potency, µM (doses to about 57.1 µM), inactives show at the highest dose activity change, negative = inhibition;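 further: potency means the concentration at half of the fitted maximal effect; on the % scale 0 is the no-effect control and ±100 the full control effect; actives lower thioflavin S fluorescence by blocking filaments or displacing dye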
Target sequence (P10636 whole entry, looked up): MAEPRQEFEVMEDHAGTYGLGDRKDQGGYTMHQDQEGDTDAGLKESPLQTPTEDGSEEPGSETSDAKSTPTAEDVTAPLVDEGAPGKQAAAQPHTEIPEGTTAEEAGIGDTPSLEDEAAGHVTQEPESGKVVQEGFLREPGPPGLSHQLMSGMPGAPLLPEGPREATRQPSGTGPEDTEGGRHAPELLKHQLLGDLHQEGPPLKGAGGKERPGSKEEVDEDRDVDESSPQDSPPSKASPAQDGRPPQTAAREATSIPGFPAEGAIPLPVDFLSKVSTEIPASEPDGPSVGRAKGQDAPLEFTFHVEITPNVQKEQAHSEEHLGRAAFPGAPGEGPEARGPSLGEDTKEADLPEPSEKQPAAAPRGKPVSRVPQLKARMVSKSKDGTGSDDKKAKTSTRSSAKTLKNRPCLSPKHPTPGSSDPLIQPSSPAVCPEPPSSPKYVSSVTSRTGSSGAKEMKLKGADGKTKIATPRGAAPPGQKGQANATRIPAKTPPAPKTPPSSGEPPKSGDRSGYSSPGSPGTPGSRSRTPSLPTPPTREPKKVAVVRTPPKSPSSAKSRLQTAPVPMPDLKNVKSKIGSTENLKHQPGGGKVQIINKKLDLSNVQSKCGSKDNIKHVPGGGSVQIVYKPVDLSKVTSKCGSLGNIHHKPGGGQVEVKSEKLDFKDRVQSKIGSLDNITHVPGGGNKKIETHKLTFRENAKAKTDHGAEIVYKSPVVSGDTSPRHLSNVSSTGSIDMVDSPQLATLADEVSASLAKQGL
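Tau 2 uM in ThS buffer dispensed; compound added; 60 uM ODS added (finals 1 uM tau, 30 uM ODS); 15 h 37 C; fluor ex450/em510.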
YjeE inh: displaces an ADP probe from E. coli YjeE (TsaE). purified YjeE enzyme, qHTS inhibition assay. 0.05% of 71,000 active. P0AF67. Potency, µM
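Fluorescence polarization of a BODIPY Texas Red–ADP probe (2 uM) bound to purified YjeE (10 uM) was read after 15 min room-temperature incubation with compounds. Loss of polarization marks inhibitors; ADP serves as titrated control.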
* hit, by the source's call; i = inactive; ? = inconclusive; nt = no result given; ! = not active in a repeat; [ ] = remark or other dose. Compounds with a hit are over-represented: about 3.2% of the library has one in this group of screens. The call rests on the fitted dose curve; in most records, active means well fitted curve in the direction sought with a large enough effect; inconclusive means small, poorly fitted or top-dose-only effect, or another doubt; inactive means no such curve, though single readings can be large; an effect the other way counts as inactive or inconclusive.

SMILES | p53ts 32C kill | ERK AVP inh | p53ts 39C kill | DNA Pol III inh | Tau filament bind | YjeE inh
CN(C)c1ccc(NC(=O)CN2CCN(CC(=O)Nc3ccc(F)cc3)CC2)cc1 | 2% | 14% | -14% | 1% | -24% | i
CCN(Cc1ccccc1)S(=O)(=O)c1ccc(C(=O)Nc2nnc(-c3ccccc3OC)o2)cc1 | -2% | 10% | 13µM* | 11% | 22% | i
CCc1ccc(NC(=O)CSc2nc3n[nH]c(C)c3c(=N)n2-c2ccccc2C)cc1 | -11% | nt | 10µM* | nt | nt | nt
Cc1c(C)n(CC(O)CN2CCCCCC2)c2ccccc12 (stereo not given) | -3% | -14% | -6% | 10% | 13µM* | i
O=C1c2ccccc2C(=O)C1c1ccncc1 | 3.2µM* | -20% | 3.2µM* | -4% | -27% | i
CCC(=O)[C@]12O[C@@]3(C4C(=O)OCCC41)N(Cc1ccccc1)C(C)=C(C(=O)OC)C(c1ccccc1)N3C2=O (stereo not given in full) | 5%[9.22 µM] | 10%[11.5 µM] | -2%[9.22 µM] | nt | nt | nt
COc1ccc(OC)c(NC(=O)c2cnc(N3CCCCC3)c3ccccc23)c1 | 2% | nt | -23% | nt | nt | nt
Cc1ccc(-c2cc(C(=O)NCCc3ccccc3)c3c(-c4ccc(C)cc4)[nH]nc3n2)cc1 | -18% | nt | ? | nt | nt | nt
O=C(OCC(=O)N1CCN(C(=O)c2ccco2)CC1)c1cc(-c2ccccc2)nc2ccccc12 | -11% | 20µM* | -24% | -3% | -26% | i
Cc1cccc(N2CCN(c3ncnc4c3cnn4-c3ccc(Cl)cc3)CC2C)c1 (stereo not given) | ? | nt | 16µM* | nt | nt | nt
CCc1ccccc1OC[C@@H](O)CN[C@H]1CCCc2ccccc21 | 32µM* | -26% | 20µM* | -2% | 13µM* | i
CCOC(=O)c1c(NC(=O)/C=C/c2ccc(Cl)cc2)sc2c1CCC(C)C2 (stereo not given) | 1% | nt | 24% | nt | nt | nt
COc1ccccc1N1CCN(c2nc3ccccc3nc2C(C#N)C(=O)OC(C)C)CC1 (stereo not given) | 11% | ? | 5% | -4% | 7.9µM* | i
COCCOC(=O)C(C#N)c1nc2ccccc2nc1N1CCCC1 (stereo not given) | 8% | ? | 4% | -1% | 16µM* | i
COc1ccc(CNC(=O)c2nc(S(=O)(=O)Cc3ccccc3)ncc2Cl)cc1 | 20µM* | nt | 5µM* | nt | nt | nt
CCOc1ccccc1NC(=O)c1ccc2c(Cl)c3c(nc2c1)CCC3 | ? | nt | 4µM* | nt | nt | nt
CCN(CC)c1ccc(NC(=O)Nc2ccc(C(C)=O)cc2)cc1 | 1% | -25% | -6% | -5% | ? | i
CC1CCCCN1CCCNC(=O)c1cc(Sc2cccc(Cl)c2)nc2ccccc12 (stereo not given) | -10% | nt | ? | nt | nt | nt
CCOC(=O)c1cnc(-n2nc(C)cc2C)nc1Nc1ccc(N(C)C)cc1 | 8% | ? | 12% | -7% | 13µM* | i
CCCN1CCN(CCCNC(=O)c2ccc3c(c2)sc2nc(-c4ccc(OCC)cc4)cn23)CC1 | ? | nt | 13µM* | nt | nt | nt
Cc1cnc(CNc2cc(-c3ccoc3)ncn2)cn1 | -4% | -1% | -3% | -12% | 113% | i
COc1ccc2nc3c(cc2c1)Cc1ccccc1-3 | 0.79µM* | 32µM* | 0.79µM* | -13% | ? | i
O=C(Nc1cc(NC(=O)c2ccccc2)c(C(=O)O)cc1C(=O)O)c1ccccc1 | 8% | 12% | 5% | nt | nt | nt
CC1CCN(C(=O)Cn2cc(SCC(=O)Nc3ccccc3C(F)(F)F)c3ccccc32)CC1 | 2% | nt | -5% | nt | nt | nt
COc1ccc(OC)c(CNC(=O)C(C)n2c(C)c3cnn(-c4ccccc4)c(=O)c3c2C)c1 (stereo not given) | 9% | nt | -23% | nt | nt | nt
SMILES | p53ts 32C kill | ERK AVP inh | p53ts 39C kill | DNA Pol III inh | Tau filament bind | YjeE inh
COc1ccc2[nH]cc(CCNc3ncncc3-c3ccc(N(C)C)cc3)c2c1 | -5% | ? | 0% | -5% | 25µM* | i
COc1ccc(CNc2cc(-c3ccccc3C)ncn2)c(OC)c1 | 3% | 13µM* | -6% | 4% | 6% | i
CCN(CC)c1ccc(NC(=O)c2cncc(Br)c2)cc1 | -14% | ? | -13% | -2% | 20µM* | i
COC(=O)c1cc2oc3ccccc3c2n1Cc1nc(-c2ccccc2Cl)oc1C | 12% | nt | 0% | nt | nt | nt
COCc1cc(C)nc2sc3c(c12)NC(c1ccc(O)cc1)N(c1ccc(OC)cc1)C3=O (stereo not given) | 16% | nt | -6% | nt | nt | nt
CCc1nn(CC(=O)NCc2ccccc2Cl)c(=O)c2cc3ccccc3n12 | 3% | nt | ? | nt | nt | nt
CCc1ccc(S(=O)(=O)c2nnn3c2nc(Nc2ccc(NC(C)=O)cc2)c2sccc23)cc1 | ? | nt | 13µM* | nt | nt | nt
COc1ccc(NC(=O)CSc2nnc3scc(-c4ccc(Cl)cc4)n23)cc1 | ? | nt | 13µM* | nt | nt | nt
Cc1cccc(-c2nnn3c2nc(NCc2ccc4c(c2)OCO4)c2ccccc23)c1 | -5% | nt | 6.3µM* | nt | nt | nt
CC1CCC(N2CC(=O)N(C3CCCC3)C(c3ccc(Cl)cc3)C2=O)CC1 (stereo not given) | 9% | nt | -21% | nt | nt | nt
CCOc1ccc(Nc2nc(-c3cccc(Cl)c3)c3c(n2)-c2ccccc2OC3)cc1 | ? | nt | 10µM* | nt | nt | nt
Nc1ccc(-c2ccc(N)c(O)c2)cc1O | -17%[1.84 µM] | -22% | 12% | -4% | 5µM* | i
NCCCCN=C(N)N | 0% | 4% | -11% | 0% | 40µM*! | i
COc1ccccc1OCCCCCNCCO | 6% | -23% | 3% | -3% | 13% | i
Cc1ccc(CCNC(=O)c2ccc(CNS(=O)(=O)c3ccc(F)cc3)cc2)cc1 | -2% | nt | -8% | nt | nt | nt
COc1cccc(NC(=O)CSc2nnc(-c3cc(C)n(-c4ccccc4)c3C)o2)c1 | -23% | -26% | 20µM* | 9% | 37% | i
Cc1cc(N2CCN(C)CC2)nc2ccc(NC(=O)Nc3cccc(Cl)c3)cc12 | ? | nt | 25µM* | nt | nt | nt
CCc1cccc(NC(=O)CCc2nc(-c3cccs3)no2)c1 | -12% | 25µM* | -9% | 0% | -8% | i
COc1cc(-n2nc(C)c3c2OC(N)=C(C#N)C3c2ccccc2)c(Cl)c(Br)c1O (stereo not given) | -27% | 32µM* | 19% | -2% | 25µM* | i

Screening data deposited in PubChem by National Center for Advancing Translational Sciences (NCATS).
